Data: PubChem BioAssay AID2314 (National Center for Advancing Translational Sciences (NCATS), 2010)
About 37,000 (12%) of roughly 300,000 compounds were called active. What follows is part of a selection rich in actives, with near analogues and random picks from the rest. A number with no mark means an inactive call. Cut-off read from the data, not from the text of the source: active = max response mostly above about 13% (no sharp cut-off); inactive = mostly below about 14%.

Assay: Cycloheximide Counterscreen for Small Molecule Inhibitors of Shiga Toxin; note: read at 38.3 µM for the half of the compounds with a filed dose; 0% is about no effect
Conditions: cell reporter, cycloheximide protein synthesis inhibition counterscreen; stronger effect = higher value

Row | Compound | max response
1 | CC(/C=C/c1ccco1)=N/NC(=O)C1COc2ccccc2O1 (centres undefined) | 7.66%
2 | CC(C)C(=O)N1c2ccccc2NC2=C(C(=O)CCC2)C1c1ccc(N(C)C)cc1 (centres undefined) | 21.8% (active)
3 | O=C(CNC(=O)c1ccccc1)NCC(=O)OCc1ccc(Cl)cc1 | -2.96%
4 | Cc1ccc(S(=O)(=O)N2CCN(C(=O)N3CCOCC3)CC2)c(C)c1 | -0.587%
5 | CC(C)Cc1cc(C(=O)Nc2cc(Br)ccc2O)no1 | 31.8% (active)
6 | O=C(NCCN1CCCC(O)C1)c1cc(COc2c(F)cccc2F)on1 (centres undefined) | 9.93%
7 | CCOC(=O)c1ccc(NC(=O)c2cc(=O)[nH]c3ccccc23)cc1 | -2%
8 | Cc1cccc2c1cnn2C(=O)CCC(=O)NC1CCCCC1 | 4.44%
9 | Cc1cc(C)nc(N2CCC(C(=O)Nc3ccc4c(c3)OCCO4)CC2)n1 | 11.4%
10 | COc1ccc(-c2ccc(OC(=O)NC3CCS(=O)(=O)C3)cc2)cc1 (centres undefined) | 28.5% (active)
11 | CN(C(=O)CC1C(=O)NCCN1Cc1ccc2ccccc2c1)C1CCOCC1 (centres undefined) | 0.547%
12 | CC(CCc1ccccc1)NC(=O)c1ccc(Br)o1 (centres undefined) | 5.6%
13 | COc1ccc(C(=O)n2nc(C)c(Br)c2C)cc1OC | -2.74%
14 | Cc1ccn2c(c1)nc(=O)c1cc(S(=O)(=O)N3CCC(C)CC3)ccc12 | -3.62%
15 | O=C(COC(=O)c1ccc(F)cc1)Nc1nc2ccc([N+](=O)[O-])cc2s1 | 0.781%
16 | CC(CNc1ccc([N+](=O)[O-])cc1)NC(=O)c1ccccc1Br (centres undefined) | -2.28%
17 | COc1ccccc1CN(C)c1nnnn1-c1ccccc1 | -3.28%
18 | O=C(O)c1ccc2c(c1)C(=O)N(c1ccc(/C=C/C(=O)c3ccccc3)cc1)C2=O | 46.6% (active)
19 | Cc1ccc(NC(=O)CN2C(=O)NC(C)(c3ccc(Cl)cc3)C2=O)c(Br)c1 (centres undefined) | -5.49%
20 | C=Cn1cc[n+](CC(=O)c2ccc(OC)c(OC)c2)c1 | -1.55%
21 | Cc1ccc(CNC(=O)c2c(-c3ccccc3)noc2C)cc1 | -2.32%
22 | Nc1nc(-c2sc3nc4c(cc3c2N)CCCC4)nc(N2CCOCC2)n1 | 17.7% (active)
23 | COc1cc(/C=N/NC(=O)Cc2ccccc2)cc(OC)c1OC | -1.38%
24 | COC(=O)CCc1ccccc1S(=O)(=O)N(CCC(=O)OC)Cc1ccccc1 | -11%
25 | CC1CCN(C(=O)c2ccc(S(=O)(=O)Cc3cc(F)ccc3F)c([N+](=O)[O-])c2)CC1 | 0.662%

Row | Compound | max response
26 | Cc1c(C(=O)N2CCCc3ccccc32)oc2ccccc12 | 18.8% (active)
27 | CC(Cc1cccs1)NC(=O)NC1CCCCC1 (centres undefined) | 12%
28 | COc1ccc(N(C(=O)c2ccc(C)cc2)S(=O)(=O)c2cccs2)cc1 | 10.9%
29 | Cc1cccc(Oc2c([N+](=O)[O-])c(=O)n(C)c3ccccc23)c1 | 6.49%
30 | O=C(NCc1ccccc1Cl)c1csc2c1CCCCC2 | -0.0989%
31 | COc1ccc(-c2cc(C(=O)N(C)Cc3ccccc3)c3ccccc3n2)cc1 | 10.1%
32 | Cc1ccccc1N(C(=O)CNC(=O)c1cccs1)C(C(=O)NC1CCCC1)c1ccncc1 (centres undefined) | -8.35%
33 | COc1ncnc2sc3c(c12)CCCC3 | -0.884%
34 | Cc1cccc(C(=O)Nc2ccccc2N2CCN(c3ccc(F)cc3)CC2)c1 | -0.148%
35 | COc1cccc(C(=O)c2cc3ccc(O)cc3oc2=O)c1 | 7.25%
36 | CC(C)c1ccc(Nc2ncccc2C#N)cc1 | 43.2% (active)
37 | c1ccc(-c2cc(N3CCCCC3)c3ccccc3n2)cc1 | -6.32%
38 | FC(F)(F)c1cccc(N/N=C/c2ccccc2)c1 | 41.1% (active)
39 | Cc1cc(-c2n[nH]c(=S)n2/N=C/c2ccco2)n[nH]1 | 0.979%
40 | Cc1cc(CO)nn1-c1ccc([N+](=O)[O-])cc1 | -1.2%
41 | Cc1ccc(S(=O)(=O)Oc2ccc(/C=N/NC(=O)c3ccncc3)cc2)cc1 | 6.52%
42 | Cn1c(=O)n(Cc2ccco2)c(=N)c2c3c(sc21)CCCC3 | -4.49%
43 | CCc1nnc(NC(=O)Cc2cccs2)s1 | 1.7%
44 | Cc1c(Cl)c([N+](=O)[O-])nn1CC(=O)NCCCN1CCOCC1 | -1.84%
45 | CCN(CC)c1ccc(NC(=O)CN2CCN(c3ccccn3)CC2)cc1 | -3.57%
46 | O=C(CN1CCOCC1)Nc1c(Cl)cc(Cl)cc1Cl | -2.9%
47 | Cc1cc(C)c(NC(=O)CSc2nc3ccncc3[nH]2)c(C)c1 | 8.2%
48 | Cc1ccccc1NC(=O)NNC(=O)OC(C)(C)C | -3.59%
49 | CCC(C)(C)NC(=O)CN(Cc1cccs1)C(=O)CNS(=O)(=O)c1ccc(F)cc1 | 1.08%
